These results are taken from PubChem BioAssay (NCATS).

Experiment [1] addresses Calcium and integrin-binding protein 1 (Homo sapiens) (UniProt Q99828). The experiment is described as follows: Primary qHTS for Identification of Calcium Integrin Binding Protein 1 (CIB1) Competitor (AID 1508620).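 Further: GST tagged CIB1 binding a fluorescein labelled alphaIIb integrin peptide tracer; top concentration of the series differs between compounds.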 In a few lines:
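Fluorescence polarization competition: CIB1-GST (1 uM final) preincubated with compound 15 min at room temperature, then FITC-labeled alphaIIb peptide (100 nM final) added for another 15 min. Polarization read at Ex 480/Em 540.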

Experiment [2] is described as follows: Primary qHTS for inhibitors of nuclear receptor binding SET domain protein 2 (NSD2) in an isogenic RCH-ACV NSD2 p.E1099K mutant (9B) (AID 1645876; further: nearly all actives have a fitted effect of over 70% in size; further: potency means the concentration at half of the fitted maximal effect). (Quantitative high-throughput screening tests each substance at several concentrations.)
A short description of experiment [3]: Primary qHTS for inhibitors of nuclear receptor binding SET domain protein 2 (NSD2) in an RCH-ACV wild type WT cells (2C) (AID 1645877). Further: nearly all actives have a fitted effect of over 70% in size. Further: potency means the concentration at half of the fitted maximal effect.

Several values for one entry are separate records, joined by “and”; a condition that tells them apart may be missing. Equal entries are not always repeated. Records with an inconclusive call do not appear. Unmarked numbers belong to inactive results. Activity calls are given as the source filed them. The call rests on the fitted dose curve; in most records, active means well fitted curve in the direction sought with a large enough effect; inconclusive means small, poorly fitted or top-dose-only effect, or another doubt; inactive means no such curve, though single readings can be large; an effect the other way counts as inactive or inconclusive.

Calcium and integrin-binding protein 1 (Homo sapiens), sequence (Q99828 whole entry, looked up): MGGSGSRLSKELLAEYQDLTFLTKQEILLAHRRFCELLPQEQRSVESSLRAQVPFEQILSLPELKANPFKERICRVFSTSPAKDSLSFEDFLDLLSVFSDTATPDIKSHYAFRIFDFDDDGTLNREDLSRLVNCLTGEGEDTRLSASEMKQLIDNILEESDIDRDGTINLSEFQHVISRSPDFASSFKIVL

For the compound `Cc1nc(NC(=O)N2CCCC2C(N)=O)sc1-c1ccnc(C(C)(C)C(F)(F)F)c1` (centres undefined), in experiment [1], the Potency result was “inactive”. Moreover, the Potency is 2.35 µM (active) in experiment [2] and 2.63 µM (active) in experiment [3].

As to `CC(=O)O[C@@H]1C[C@@]23C[C@@]24CC[C@H](O[C@@H]2OC[C@H](O)[C@H](O)[C@H]2O)C(C)(C)[C@@H]4CC[C@H]3[C@]2(C)[C@@H](O)C34O[C@H](C[C@@H](C)[C@@H]3[C@@]12C)[C@@H](C(C)(C)O)O4`, the Potency result in experiment [1], in experiment [2] and in experiment [3] was “inactive” each time.

As to `C[C@H]1CC[C@@]2(OC1)O[C@H]1CC3C4CC[C@H]5C[C@@H](O)CC[C@]5(C)C4=CC(=O)[C@]3(C)[C@H]1[C@@H]2C` (some centres undefined), the Potency entry in experiment [1], in experiment [2] and in experiment [3] was “inactive” each time.

Turning to `COc1cc2c(NC3CCN(C(C)C)CC3)nc(N3CCC(F)(F)CC3)nc2cc1OCCCN1CCCC1`, the Potency entry in experiment [1] was “inactive”. Further, the Potency is 20.5 µM (active) in experiment [2] and 11.5 µM (active) in experiment [3].

As to `C=C1C(=O)O[C@@H]2C[C@H](C)[C@@H]3CC(=O)[C@H](O)[C@@]3(C)C[C@H]12`, the Potency result in experiment [1] was “inactive”. Moreover, the Potency is 20.5 µM (active) in experiment [2] and 10.3 µM (active) in experiment [3].

For `C/C=C(\C)[C@@H]1C(C)=C[C@@H]2[C@H]([C@@H]1/C=C/C=C/C(=O)O)[C@@H](C)CC[C@@H]2O`, the Potency entry in experiment [1] was “inactive”. The Potency in experiment [2] is 5.05 µM (active); in experiment [3], 4.01 µM (active).

On to `Cc1sc2c(c1C)C(c1ccc(Cl)cc1)=N[C@H](CC(=O)NCCCCNC(=O)COc1cccc3c1C(=O)N([C@H]1CCC(=O)NC1=O)C3=O)c1nnc(C)n1-2`, for which the Potency entry in experiment [1] is “inactive”. For the same compound, the Potency was 0.23 µM (active) in experiment [2] and 0.129 µM (active) in experiment [3].

For `C=C1CC[C@@H]2[C@](C)(CO)[C@H](O)CC[C@@]2(C)[C@@H]1CC(=O)C1=CCOC1=O`, the Potency result in experiment [1], in experiment [2] and in experiment [3] was “inactive” each time.

Turning to `COc1ccc(C2Oc3c(OC)cc(CCCO)cc3C2COC2OC(CO)C(O)C(O)C2O)cc1OC` (centres undefined), the Potency entry in experiment [1], in experiment [2] and in experiment [3] was “inactive” each time.

For `Cc1nnc(C[C@@H]2C=C(c3ccc(Cl)cc3)c3ccccc3-n3c(C)nnc32)o1`, the Potency entry in experiment [1] was “inactive”. Also, the Potency in experiment [2] is 0.332 µM (active); in experiment [3] it was 0.296 µM (active).

With `COc1cccc(-c2cc(F)ccc2C2Cc3nc(N)nc(C)c3C(=O)N2)n1` (centres undefined), the Potency result in experiment [1] is “inactive”. Further, the Potency in experiment [2] was 0.0525 µM (active); in experiment [3], 0.059 µM (active).

In the case of `CN1c2c(nc(N)[nH]c2=O)NC[C@@H]1CNc1ccc(C(=O)N[C@@H](CCC(=O)O)C(=O)O)cc1`, the Potency result in experiment [1], in experiment [2] and in experiment [3] was “inactive” throughout.

As to `Nc1nc(Cl)nc2c1ncn2C1OC(CO)C(O)C1F` (centres undefined), the Potency result in experiment [1] was “inactive”. The figures for the Potency in experiment [2] and in experiment [3] were 0.0092 µM (active) and 0.0082 µM (active), respectively.

For `CC1CC(=O)C2=C(C1)C1OC1C1(O)C2C(=O)c2cccc(O)c2C1O` (centres undefined), the Potency entry in experiment [1], in experiment [2] and in experiment [3] was “inactive” throughout.

With `CC(C)(C)NC(=O)[C@H]1CC[C@H]2[C@@H]3CC[C@H]4NC(=O)CC[C@]4(C)[C@H]3CC[C@]12C`, the Potency entry in experiment [1], in experiment [2] and in experiment [3] was “inactive” each time.

For `Fc1ccc2[nH]ccc2c1-c1nc(N2CCOCC2)c2sc(CN3CCN(CC4CC4)CC3)cc2n1`, in experiment [1], the Potency result is “inactive”. For the same compound, the Potency in experiment [2] was 205 nM (active) and 3.72 µM (active); in experiment [3], 365 nM (active) and 833 nM (active).

As for `Cc1c[nH]c2ncnc(N3CCC(CN)(C(=O)Nc4cccc(OC(=O)N(C)C)c4)CC3)c12`, the Potency entry in experiment [1] was “inactive”. Further, the Potency was 9.34 µM (active) and 7.42 µM (active) in experiment [2]; 10.5 µM (active) and 11.8 µM (active) in experiment [3].

Regarding `C=C1C(=O)O[C@@H]2[C@H]1CCC(C)=C(CCC(=O)O)[C@@]2(C)O`, in experiment [1], the Potency result is “inactive”. Further, the Potency is 20.5 µM (active) in experiment [2] and 10.3 µM (active) in experiment [3].

For the compound `C=C1C(=O)OC2CC(C)C(CCC(C)O)=CCC12` (centres undefined), the Potency entry in experiment [1] is “inactive”. The Potency in experiment [3] is 16.3 µM (active).

Regarding `C=C1C(=O)OC[C@@H]1C/C=C(\C)CC1CC(C)C(=O)O1` (some centres undefined), the Potency result in experiment [1] is “inactive”. Further, the Potency in experiment [3] was 23 µM (active).

Regarding `CC1(C)CCC(C)(C)c2cc(C#Cc3ccc(C(=O)O)cc3)ccc21`, the Potency result in experiment [1] and in experiment [3] was “inactive” throughout.

Regarding `Cc1cc(C(=O)Nc2cc(Oc3ccc4nc(NC(=O)C5CC5)cn4n3)ccc2C)n(C)n1`, the Potency entry in experiment [1] was “inactive”. Also, the Potency was 13.2 µM (active) in experiment [2] and 9.34 µM (active) in experiment [3].

Take `CC(=O)O[C@H]1[C@@]2(O)C[C@H](C)[C@H](OC(=O)c3ccccc3)[C@@H]2[C@@H](OC(=O)CO)[C@]2(OC(C)=O)C[C@H]3C(=O)C(C)(C)C[C@@H]3[C@@]1(C)[C@H]2OC(C)=O`: the Potency result in experiment [1] and in experiment [3] was “inactive” in each case.

`COc1ccc(CCc2nc3cc(-c4c(C)noc4C)ccc3n2CC(C)N2CCOCC2)cc1Cl` (centres undefined): the Potency result in experiment [1] was “inactive”. Also, the results for the Potency in experiment [2] and in experiment [3] were 2.3 µM (active) and 2.58 µM (active), respectively.

Regarding `CC1CCC(=O)CC(SCC(O)C(=O)O)CCC(=O)O1` (centres undefined), the Potency result in experiment [1] and in experiment [3] was “inactive” each time.

Consider `C/C=C(/C=C(C)/C=C/C=C/C=C(\C)C(=O)C12OC1C(O)(CCO)NC2=O)C(=O)OC` (centres undefined), for which, in experiment [1], the Potency entry was “inactive”. The Potency in experiment [3] was 7.96 µM (active).

On to `C=C1C(OC2OC(CO)C(O)C(O)C2O)CC2C(C)(C)C(O)CCC2(C)C1CC/C(C)=C\COC(=O)CC(=O)O` (centres undefined), for which the Potency result in experiment [1] was “inactive”. Moreover, in experiment [3], the Potency is 4.83 µM (active).
